# Source: PubChem BioAssay (EPA / NIEHS)
# Where “and” joins values, the source holds several entries; their conditions need not be identical. Equal entries are not always repeated. Records with an inconclusive call do not appear. Calls of active or inactive are those of the source. How the source made its calls: active means hit-call score of the fitted dose curve at least 0.9, where 1 is the maximum; inconclusive means response in the unintended direction; inactive means score below 0.9.
# Columns and labels:
# [1] = molecular target: human Caspase 5 (CASP5), CASP5 (gene 838) (UniProt P51878); test: NVS_ENZ_hCASP5: NovaScreen (NVS) Enzymatic Assay for human Caspase 5 (CASP5) (AID 2283137)
# Outline: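 E. coli-derived enzyme, cell-free, 2 h incubation, fluorescence intensity. 25 uM duplicate single-point; hits → concentration series to 50 uM. DMSO baseline, positive/negative controls on every plate.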
# [2] = molecular target: human Ephrin type-A Receptor 1 (EphA1), EPHA1 (gene 2041) (UniProt P21709); test: NVS_ENZ_hEphA1: NovaScreen (NVS) Enzymatic Assay for human Ephrin type-A Receptor 1 (EphA1) (AID 2283158);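 further: activity is signal loss versus DMSO meaning EphA1 kinase inhibition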
# Outline: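 Biochemical kinase assay run cell-free; 1 h incubation; readout is fluorescence with mobility-shift separation of product. Concentration-response up to 50 uM for actives from a 25 uM screen.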
# [3] = molecular target: human Caspase 4 (CASP4), CASP4 (gene 837) (UniProt P49662); test: NVS_ENZ_hCASP4: NovaScreen (NVS) Enzymatic Assay for human Caspase 4 (CASP4) (AID 2283143)
# Outline: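 The cell-free assay used E. coli-expressed enzyme with a fluorogenic substrate, read 2 h after dosing. Signal loss was scored versus DMSO. Screening was in duplicate at 25 uM, then singleton concentration-response up to 50 uM.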
# [4] = molecular target: human FYN Proto-Oncogene, Src family Tyrosine Kinase (Fyn), FYN (gene 2534) (UniProt P06241); test: NVS_ENZ_hFyn: NovaScreen (NVS) Enzymatic Assay for human FYN Proto-Oncogene, Src family Tyrosine Kinase (Fyn) (AID 2283161)
# Outline: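 Recombinant enzyme with fluorescent substrate, product separated by electrophoretic mobility shift; read 1 h after dosing. Duplicate 25 uM single-point screen, actives retested in concentration series; loss of signal vs DMSO.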
# [5] = molecular target: CDK2 (gene 1017) (UniProt P24941); test: NVS_ENZ_hCDK2: NovaScreen (NVS) Enzymatic Assay for human Cyclin-Cependent Kinase 2 (CDK2) (AID 2283144)
# Outline: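 Cell-free recombinant human CDK2 with fluorescent substrate, product separated by electrophoretic mobility shift; 1 hr read. Primary screen at 25 uM in duplicate, actives retested in concentration-response up to 50 uM; loss of signal versus DMSO.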
# [6] = molecular target: human Caspase 8 (CASP8), CASP8 (gene 841) (UniProt Q14790); test: NVS_ENZ_hCASP8: NovaScreen (NVS) Enzymatic Assay for human Caspase 8 (CASP8) (AID 2283146)
# Outline: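 E. coli-expressed enzyme was used in a cell-free fluorogenic substrate assay read 1 h after dosing. Loss of signal was scored relative to DMSO, and the primary screen was run in duplicate at 25 uM.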
# [7] = molecular target: human Acid Phosphatase 1 (ACP1), ACP1 (gene 52) (UniProt P24666); test: NVS_ENZ_hACP1: NovaScreen (NVS) Enzymatic Assay for human Acid Phosphatase 1 (ACP1) (AID 2283136)
# Outline: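 Recombinant enzyme expressed in Sf9 cells, tested cell-free; activity read by fluorescence with electrophoretic mobility shift separation of substrate and product, 1.5 h after dosing. Primary screen in duplicate at 25 uM, actives then run in concentration series; loss of signal versus DMSO.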
# [8] = molecular target: human AKT serine/threonine Kinase 2 (AKT2), AKT2 (gene 208) (UniProt P31751); test: NVS_ENZ_hAKT2: NovaScreen (NVS) Enzymatic Assay for human AKT serine/threonine Kinase 2 (AKT2) (AID 2283141)
# Outline: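 Cell-free fluorescence/electrophoretic mobility shift readout of recombinant human AKT2 activity, 1 h after chemical dosing. Duplicate primary screen at 25 uM, then singleton concentration-response up to 50 uM; loss of signal versus DMSO baseline.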
# [9] = molecular target: human Elastase, ELANE (gene 1991) (UniProt P08246); test: NVS_ENZ_hElastase: NovaScreen (NVS) Enzymatic Assay for human Elastase (AID 2283153)
# Outline: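 Cell-free elastase from human neutrophils, 1.5 h after dosing, activity read by absorbance. Primary screen in duplicate at 25 uM; hits (e.g., 30% inhibition) rerun in singleton concentration-response up to 50 uM, fitted versus DMSO.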
# [10] = molecular target: Caspase-3 (Homo sapiens) (UniProt P42574); test: NVS_ENZ_hCASP3: NovaScreen (NVS) Enzymatic Assay for human Caspase 3 (CASP3) (AID 2283139)
# Outline: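 Recombinant human caspase-3 from E. coli with a fluorogenic substrate, read by fluorescence 1 h after dosing. Primary screen in duplicate at 25 uM. Actives (for example ≥30% inhibition) rerun as concentration-response up to 50 uM.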
# [11] = molecular target: human AKT serine/threonine Kinase 1 (AKT1), AKT1 (gene 207) (UniProt P31749); test: NVS_ENZ_hAKT1: NovaScreen (NVS) Enzymatic Assay for human AKT serine/threonine Kinase 1 (AKT1) (AID 2283138)
# Outline: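 Recombinant AKT1, specific substrate, cell-free; 1 h; fluorescence intensity/electrophoretic mobility shift. Duplicate single-point 25 uM, then singleton CRC max 50 uM. DMSO = negative control/baseline; signal loss = inhibition.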
# [12] = molecular target: human Casein Kinase 1-delta (CK1D), CSNK1D (gene 1453) (UniProt P48730); test: NVS_ENZ_hCK1D: NovaScreen (NVS) Enzymatic Assay for human Casein Kinase 1-delta (CK1D) (AID 2283148)
# Outline: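 Recombinant human CK1-delta, cell-free; fluorescent substrate with electrophoretic mobility-shift separation of product, read 1 h after dosing. Single 25 uM duplicate screen, then concentration-response up to 50 uM; loss of signal vs DMSO.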
# [13] = molecular target: human Dual Specificity Protein Phosphatase 3 (DUSP3), DUSP3 (gene 1845) (UniProt P51452); test: NVS_ENZ_hDUSP3: NovaScreen (NVS) Enzymatic Assay for human Dual Specificity Protein Phosphatase 3 (DUSP3) (AID 2283152);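 further: phosphatase activity of recombinant human DUSP3 on a fluorogenic substrate without cells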
# Outline: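 Cell-free assay with recombinant human DUSP3 and fluorogenic substrate, read by fluorescence intensity. Primary screen ran duplicate at 25 uM; actives followed up in concentration series; loss of signal versus DMSO scored.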
# [14] = molecular target: human Esterase Plasma (ES), BCHE (gene 590) (UniProt P06276); test: NVS_ENZ_hES: NovaScreen (NVS) Enzymatic Assay for human Esterase Plasma (ES) (AID 2283157)
# Outline: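 Chemicals were added to plasma-extracted human enzyme in a cell-free format, and activity was read colorimetrically after 0.25 hour. Activity loss was referenced to DMSO; concentration-response top dose was 50 uM.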
# [15] = molecular target: Cytochrome P450 2C19 (Homo sapiens) (UniProt P33261); test: NVS_ADME_hCYP2C19: NovaScreen (NVS) CYP450-related Enzyme Activity (ADME) Assay for human CYP2C19 (AID 2283113);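 on AC50: potency for inhibition seen as loss of fluorescent signal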
# Outline: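 Chemicals first screened in duplicate at 10 uM against recombinant human enzyme produced in insect cells; confirmed actives then run as concentration series. Fluorogenic substrate turnover read by fluorescence after 1 h, normalised to acetonitrile.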
# [16] = molecular target: human Colony Stimulating Factor 1 Receptor (CSF1R), CSF1R (gene 1436) (UniProt P07333); test: NVS_ENZ_hCSF1R: NovaScreen (NVS) Enzymatic Assay for human Colony Stimulating Factor 1 Receptor (CSF1R) (AID 2283150)
# Outline: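 Cell-free recombinant human CSF1R kinase with fluorescent substrate, product separated by electrophoretic mobility shift; read 1 h after dosing. Primary screen at 25 uM in duplicate, actives then in concentration-response up to 50 uM, relative to DMSO.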
# Sequence of human Casein Kinase 1-delta (CK1D), CSNK1D (gene 1453) (P48730 whole entry, looked up): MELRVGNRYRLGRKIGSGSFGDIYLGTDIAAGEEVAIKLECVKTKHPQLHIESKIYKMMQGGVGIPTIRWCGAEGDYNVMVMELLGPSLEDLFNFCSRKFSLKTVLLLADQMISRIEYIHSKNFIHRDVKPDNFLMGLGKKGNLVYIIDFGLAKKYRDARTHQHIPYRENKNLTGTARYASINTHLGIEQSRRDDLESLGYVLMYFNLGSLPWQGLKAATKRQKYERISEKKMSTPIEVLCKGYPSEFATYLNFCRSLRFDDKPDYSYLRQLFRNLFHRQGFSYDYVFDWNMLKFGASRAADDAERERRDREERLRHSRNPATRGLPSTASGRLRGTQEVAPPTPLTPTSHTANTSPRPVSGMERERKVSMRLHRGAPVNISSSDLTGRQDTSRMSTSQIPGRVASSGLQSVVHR
# Sequence of human Dual Specificity Protein Phosphatase 3 (DUSP3), DUSP3 (gene 1845) (P51452 whole entry, looked up): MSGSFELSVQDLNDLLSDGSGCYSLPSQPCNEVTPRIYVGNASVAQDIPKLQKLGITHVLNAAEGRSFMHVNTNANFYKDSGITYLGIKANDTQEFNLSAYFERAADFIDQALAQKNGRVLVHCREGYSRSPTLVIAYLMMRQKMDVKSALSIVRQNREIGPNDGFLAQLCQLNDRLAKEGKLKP
# Sequence of human FYN Proto-Oncogene, Src family Tyrosine Kinase (Fyn), FYN (gene 2534) (P06241 whole entry, looked up): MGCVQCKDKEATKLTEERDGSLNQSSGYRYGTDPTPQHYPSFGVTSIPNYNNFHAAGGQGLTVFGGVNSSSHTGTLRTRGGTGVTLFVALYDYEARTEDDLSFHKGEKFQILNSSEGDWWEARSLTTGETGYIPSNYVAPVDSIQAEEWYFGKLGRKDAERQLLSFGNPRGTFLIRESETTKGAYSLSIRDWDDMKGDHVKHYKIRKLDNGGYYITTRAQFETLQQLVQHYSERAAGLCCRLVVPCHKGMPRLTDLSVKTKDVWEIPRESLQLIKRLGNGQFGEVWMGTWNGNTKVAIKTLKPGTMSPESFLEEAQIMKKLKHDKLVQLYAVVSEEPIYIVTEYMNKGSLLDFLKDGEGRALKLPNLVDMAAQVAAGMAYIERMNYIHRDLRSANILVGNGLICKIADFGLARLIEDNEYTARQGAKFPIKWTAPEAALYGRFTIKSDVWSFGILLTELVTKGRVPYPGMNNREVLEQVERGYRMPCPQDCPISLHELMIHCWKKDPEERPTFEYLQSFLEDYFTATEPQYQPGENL
# Sequence of human Caspase 8 (CASP8), CASP8 (gene 841) (Q14790 whole entry, looked up): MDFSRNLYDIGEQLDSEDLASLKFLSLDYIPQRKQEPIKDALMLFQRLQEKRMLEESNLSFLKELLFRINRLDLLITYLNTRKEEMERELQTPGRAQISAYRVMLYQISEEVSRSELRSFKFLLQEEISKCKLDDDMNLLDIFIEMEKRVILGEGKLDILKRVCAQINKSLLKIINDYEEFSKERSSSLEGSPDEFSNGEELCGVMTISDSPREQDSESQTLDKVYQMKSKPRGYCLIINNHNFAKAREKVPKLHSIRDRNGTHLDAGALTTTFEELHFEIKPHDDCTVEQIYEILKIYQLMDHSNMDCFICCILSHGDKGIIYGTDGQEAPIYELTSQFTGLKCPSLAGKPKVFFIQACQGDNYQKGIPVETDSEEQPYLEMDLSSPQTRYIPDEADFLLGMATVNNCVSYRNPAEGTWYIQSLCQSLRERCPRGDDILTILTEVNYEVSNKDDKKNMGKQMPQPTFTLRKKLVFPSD
# Sequence of human Caspase 5 (CASP5), CASP5 (gene 838) (P51878 whole entry, looked up): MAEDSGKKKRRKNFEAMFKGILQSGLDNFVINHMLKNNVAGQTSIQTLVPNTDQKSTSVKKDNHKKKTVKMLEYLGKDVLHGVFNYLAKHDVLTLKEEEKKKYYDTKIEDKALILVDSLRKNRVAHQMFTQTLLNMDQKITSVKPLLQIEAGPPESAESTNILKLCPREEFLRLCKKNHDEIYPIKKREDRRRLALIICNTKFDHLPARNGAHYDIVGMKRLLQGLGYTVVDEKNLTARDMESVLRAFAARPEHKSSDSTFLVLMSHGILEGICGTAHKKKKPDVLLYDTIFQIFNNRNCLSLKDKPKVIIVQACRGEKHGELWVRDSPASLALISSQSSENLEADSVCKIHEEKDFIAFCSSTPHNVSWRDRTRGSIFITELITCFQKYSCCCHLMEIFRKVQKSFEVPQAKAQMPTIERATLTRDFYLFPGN
# Sequence of human Esterase Plasma (ES), BCHE (gene 590) (P06276 whole entry, looked up): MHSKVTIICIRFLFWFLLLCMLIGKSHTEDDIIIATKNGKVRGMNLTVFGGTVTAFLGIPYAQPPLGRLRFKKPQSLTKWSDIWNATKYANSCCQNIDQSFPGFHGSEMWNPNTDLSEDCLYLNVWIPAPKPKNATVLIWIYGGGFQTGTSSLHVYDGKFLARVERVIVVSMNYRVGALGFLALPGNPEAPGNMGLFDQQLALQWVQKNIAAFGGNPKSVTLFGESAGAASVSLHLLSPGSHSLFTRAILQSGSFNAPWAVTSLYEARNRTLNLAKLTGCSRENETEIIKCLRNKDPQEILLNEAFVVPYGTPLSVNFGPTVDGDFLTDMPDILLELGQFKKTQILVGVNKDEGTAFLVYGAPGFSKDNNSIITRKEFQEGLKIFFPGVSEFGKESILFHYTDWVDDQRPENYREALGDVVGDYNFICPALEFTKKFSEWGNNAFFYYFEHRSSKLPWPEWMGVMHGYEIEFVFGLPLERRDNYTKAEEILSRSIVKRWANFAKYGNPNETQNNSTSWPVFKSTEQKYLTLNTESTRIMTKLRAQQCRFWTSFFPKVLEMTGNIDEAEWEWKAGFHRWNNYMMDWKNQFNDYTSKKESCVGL
# Sequence of human AKT serine/threonine Kinase 2 (AKT2), AKT2 (gene 208) (P31751 whole entry, looked up): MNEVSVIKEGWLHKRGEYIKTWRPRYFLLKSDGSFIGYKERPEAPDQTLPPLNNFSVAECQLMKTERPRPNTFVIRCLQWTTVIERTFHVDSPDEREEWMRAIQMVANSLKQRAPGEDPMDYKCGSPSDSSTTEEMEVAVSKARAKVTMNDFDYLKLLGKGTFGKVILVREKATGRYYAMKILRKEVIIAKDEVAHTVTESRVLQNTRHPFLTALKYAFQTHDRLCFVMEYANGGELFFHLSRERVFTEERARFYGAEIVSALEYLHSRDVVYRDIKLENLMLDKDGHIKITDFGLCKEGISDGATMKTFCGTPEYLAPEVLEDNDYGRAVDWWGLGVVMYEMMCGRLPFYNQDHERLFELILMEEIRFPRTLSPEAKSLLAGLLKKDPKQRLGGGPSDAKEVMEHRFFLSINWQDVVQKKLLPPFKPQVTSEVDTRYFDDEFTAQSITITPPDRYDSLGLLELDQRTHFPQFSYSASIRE
# Sequence of human Ephrin type-A Receptor 1 (EphA1), EPHA1 (gene 2041) (P21709 whole entry, looked up): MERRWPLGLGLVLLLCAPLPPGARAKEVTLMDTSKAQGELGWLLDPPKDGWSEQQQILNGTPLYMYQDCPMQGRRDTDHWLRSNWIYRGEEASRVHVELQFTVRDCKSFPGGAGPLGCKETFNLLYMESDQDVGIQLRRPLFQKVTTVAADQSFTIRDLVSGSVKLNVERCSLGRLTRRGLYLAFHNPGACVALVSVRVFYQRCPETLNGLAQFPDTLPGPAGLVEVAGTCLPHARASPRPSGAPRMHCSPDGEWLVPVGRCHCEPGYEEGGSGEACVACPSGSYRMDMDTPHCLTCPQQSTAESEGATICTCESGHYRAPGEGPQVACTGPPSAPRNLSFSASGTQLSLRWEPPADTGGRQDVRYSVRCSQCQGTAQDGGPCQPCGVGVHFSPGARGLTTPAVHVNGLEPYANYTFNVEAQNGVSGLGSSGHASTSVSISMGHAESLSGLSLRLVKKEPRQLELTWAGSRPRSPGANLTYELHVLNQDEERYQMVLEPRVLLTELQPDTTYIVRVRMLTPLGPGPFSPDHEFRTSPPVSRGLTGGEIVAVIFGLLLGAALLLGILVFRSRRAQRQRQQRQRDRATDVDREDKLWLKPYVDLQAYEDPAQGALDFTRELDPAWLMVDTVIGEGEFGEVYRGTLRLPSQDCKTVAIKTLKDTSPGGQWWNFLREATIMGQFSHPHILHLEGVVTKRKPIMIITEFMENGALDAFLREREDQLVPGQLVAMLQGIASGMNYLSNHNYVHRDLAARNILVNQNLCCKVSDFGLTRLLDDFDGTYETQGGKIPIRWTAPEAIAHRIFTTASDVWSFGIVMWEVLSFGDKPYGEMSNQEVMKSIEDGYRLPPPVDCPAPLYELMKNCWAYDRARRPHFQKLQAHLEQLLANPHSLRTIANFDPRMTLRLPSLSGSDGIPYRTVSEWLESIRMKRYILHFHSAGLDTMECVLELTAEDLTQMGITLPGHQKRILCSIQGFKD
# Sequence of human Elastase, ELANE (gene 1991) (P08246 whole entry, looked up): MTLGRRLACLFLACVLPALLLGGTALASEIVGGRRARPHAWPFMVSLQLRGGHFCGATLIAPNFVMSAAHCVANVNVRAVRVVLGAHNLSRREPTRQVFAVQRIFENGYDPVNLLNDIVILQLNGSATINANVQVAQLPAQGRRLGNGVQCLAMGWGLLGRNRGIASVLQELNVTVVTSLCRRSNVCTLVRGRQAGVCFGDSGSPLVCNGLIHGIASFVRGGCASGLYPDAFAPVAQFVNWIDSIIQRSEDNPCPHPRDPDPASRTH
# Sequence of human Caspase 4 (CASP4), CASP4 (gene 837) (P49662 whole entry, looked up): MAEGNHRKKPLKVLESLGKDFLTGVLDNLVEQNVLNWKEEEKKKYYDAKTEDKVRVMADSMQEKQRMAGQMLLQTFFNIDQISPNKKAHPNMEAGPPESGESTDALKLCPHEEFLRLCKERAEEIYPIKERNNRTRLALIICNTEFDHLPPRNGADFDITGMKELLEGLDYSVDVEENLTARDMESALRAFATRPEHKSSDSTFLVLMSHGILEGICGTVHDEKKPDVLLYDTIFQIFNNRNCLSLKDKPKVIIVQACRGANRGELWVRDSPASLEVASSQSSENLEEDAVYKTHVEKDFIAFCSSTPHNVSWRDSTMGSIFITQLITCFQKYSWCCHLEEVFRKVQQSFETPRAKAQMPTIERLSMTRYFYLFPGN
# Sequence of human Acid Phosphatase 1 (ACP1), ACP1 (gene 52) (P24666 whole entry, looked up): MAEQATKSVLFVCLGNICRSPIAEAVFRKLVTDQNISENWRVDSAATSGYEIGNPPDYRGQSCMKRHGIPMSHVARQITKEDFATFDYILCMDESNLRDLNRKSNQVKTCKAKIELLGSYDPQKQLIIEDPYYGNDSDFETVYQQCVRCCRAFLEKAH
smiles,measurement,setting,value
OCc1c[nH]c2ccccc12,AC50,[1],25 µM (active) and 29.7 µM (active)
same,outcome,[2],inactive
CC(C)C(=O)Nc1ccc([N+](=O)[O-])c(C(F)(F)F)c1,outcome,[3],inactive
CCCCCCCC/C=C\CCCCCCCC(=O)OC[C@@H](O)[C@H]1OC[C@H](O)[C@H]1O,outcome,[3],inactive
same,outcome,[4],inactive
CCCC(CCC)C(=O)O,outcome,[5],inactive
same,outcome,[4],inactive
CC[C@H](C)C(=O)O[C@H]1C[C@H](O)C=C2C=C[C@H](C)[C@H](CC[C@@H](O)C[C@@H](O)CC(=O)O)[C@H]21,outcome,[6],inactive
OCCOCCOCCO,outcome,[2],inactive
Cc1nc(-c2ccccn2)ncc1C(=O)Nn1cc(C)c2cc(F)ccc21,outcome,[7],inactive
same,outcome,[8],inactive
same,outcome,[2],inactive
OCC(CO)(CO)CO,outcome,[2],inactive
c1ccc2c(c1)-c1cccc3c1c-2cc1ccccc13,outcome,[9],inactive
NC(=O)NN=Cc1ccc([N+](=O)[O-])o1,AC50,[10],20.9 µM (active)
Cc1ccc(S(=O)(=O)NC(=O)NN2CCCCCC2)cc1,outcome,[8],inactive
O=c1[nH]cnc2c1ncn2[C@H]1CC[C@@H](CO)O1,outcome,[11],inactive
same,outcome,[8],inactive
same,AC50,[5],25 µM (active)
same,outcome,[12],inactive
same,outcome,[2],inactive
CC(C)CC(C)O (stereo not drawn),AC50,[3],8.65 µM (active)
COc1cc2c(c(OC)c1OC)-c1ccc(OC)c(=O)cc1[C@@H](NC(C)=O)CC2,AC50,[3],0.485 µM (active)
same,outcome,[6],inactive
CCCCCCCCCCCCCCCCOS(=O)(=O)O,AC50,[1],2.18 µM (active)
same,outcome,[13],inactive
same,AC50,[9],4.2 µM (active)
CCc1ccc(O)c(C(C)(C)C)c1,outcome,[14],inactive
O=S(=O)(O)c1ccc(N=Nc2c(O)ccc3cc(S(=O)(=O)O)ccc23)cc1,AC50,[10],37.7 µM (active)
CCCc1ccccc1,outcome,[12],inactive
O=C(NO)C1(NS(=O)(=O)c2ccc(Oc3ccc(F)cc3)cc2)CCOCC1,outcome,[15],inactive
same,outcome,[2],inactive
same,outcome,[4],inactive
S=P(N1CC1)(N1CC1)N1CC1,AC50,[15],5.2 µM (active)
same,AC50,[13],20.3 µM (active) and 26.1 µM (active)
same,outcome,[2],inactive
Cc1ncc([C@@H](CCCCCCc2ccc3c(n2)NCCC3)CC(=O)O)cn1,outcome,[7],inactive
same,outcome,[11],inactive
same,outcome,[16],inactive
CCCCN1C(=O)[C@@H]([C@H](O)C2CCCCC2)NC(=O)C12CCN(Cc1ccc(Oc3ccc(C(=O)O)cc3)cc1)CC2,AC50,[13],14.8 µM (active)
CCCCCCCCN(C)C,outcome,[6],inactive
same,outcome,[14],inactive
same,outcome,[2],inactive
CCCCOC(=O)c1ccccc1,outcome,[14],inactive
O=C(O)[C@H](O)[C@@H](O)C(=O)O,outcome,[12],inactive
CC(C)CCCCCCOC(=O)C1CCCCC1C(=O)OCCCCCCC(C)C (stereo not drawn),outcome,[6],inactive
same,outcome,[9],inactive
O=C(O)c1cccc(C[C@@H]2COc3ccc(OCc4nc5cc(F)ccc5s4)cc3[C@@H]2O)c1,outcome,[12],inactive
